FLuc modulator – inhibits or activates purified firefly luciferase, miR-21 counter-screen; P08659; purified FLuc, Km substrates, luminescence inhibition; Potency, µM (series often up to 57.5 µM), actives largely listed as inhibitors; 360,000 compounds, 6.9% hits; AID 588342; also: nearly all actives have a fitted effect of over 55% in size
Target sequence (P08659 whole entry, looked up): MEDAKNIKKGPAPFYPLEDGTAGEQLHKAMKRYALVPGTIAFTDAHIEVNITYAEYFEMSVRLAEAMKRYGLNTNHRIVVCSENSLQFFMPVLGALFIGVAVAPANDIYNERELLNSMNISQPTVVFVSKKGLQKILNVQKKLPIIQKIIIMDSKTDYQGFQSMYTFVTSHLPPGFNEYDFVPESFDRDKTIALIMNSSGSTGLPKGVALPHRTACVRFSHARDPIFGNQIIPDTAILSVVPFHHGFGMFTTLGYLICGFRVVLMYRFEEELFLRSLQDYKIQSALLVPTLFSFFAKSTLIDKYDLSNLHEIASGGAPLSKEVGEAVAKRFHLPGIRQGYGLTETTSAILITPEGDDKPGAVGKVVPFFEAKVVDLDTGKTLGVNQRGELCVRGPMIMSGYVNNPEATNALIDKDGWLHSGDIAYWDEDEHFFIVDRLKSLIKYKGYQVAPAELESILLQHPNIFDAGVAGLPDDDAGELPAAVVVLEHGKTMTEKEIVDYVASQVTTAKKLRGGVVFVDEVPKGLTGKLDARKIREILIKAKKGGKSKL
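Purified P. pyralis luciferase, 10 nM final, with Km-level 10 uM D-luciferin and 10 uM ATP in 50 mM Tris acetate pH 7.5, 10 mM Mg acetate, 0.01% Tween-20, 0.05% BSA; 6-point qHTS titration about 60 µM downward; luminescence read.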
Luc counter – counter-screen: inhibitors of Kinase-Glo firefly luciferase; Q27757; Kinase-Glo luciferase, ATP luminescence, 8 min; Potency, µM (highest dose often 38.3 µM), most hits filed as inhibitors; 200,000 compounds, 0.28% hits; also: nearly all actives have a fitted effect of over 60% in size
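Compound is pinned into ATP-containing buffer (10 uM ATP, imidazole pH 7.2, 7 mM MgCl2). Kinase-Glo luciferase reagent is then added. Light output is recorded following an 8-min room-temperature incubation.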
NPC1 prom act – activators of NPC1 promoter | Huh7 NPC1 promoter luciferase reporter, 24 h | Potency, µM (top dose mostly 9.22 µM), actives largely listed as activators | 320,000 compounds, 2.4% hits | AID 485313; also: nearly all actives have a fitted effect of over 60% in size
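Luciferase expression driven by the NPC1 promoter was measured in stably transfected Huh7 cells after a 24 h compound incubation, using a luciferase reagent and a luminescence read.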
SMN2 splice up – increases expression of the SMN2 splice variant | HEK293 SMN2-luciferase splicing reporter, luminescence, 30-36 h | Potency, µM (highest dose often 46.1 µM), hits mostly activators | 210,000 compounds, 2.8% hits | AID 1458; also: nearly all actives have a fitted effect of over 55% in size
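qHTS luciferase splicing reporter: luminescence rises when SMN2 exon 7 is included in transfected HEK293 cells. Compound exposure lasted 30-36 h at 37C, with 4.5 mM final sodium butyrate as control, followed by a ONE-Glo read.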
ELG1 genotoxic – genotoxicity induction in ELG1-luciferase HEK293T cells. HEK293T ELG1-luciferase reporter, luminescence, 16 h. Potency, µM (top dose mostly 46 µM), hits mostly activators. 330,000 compounds, 1.3% hits. AID 504466; also: nearly all actives have a fitted effect of over 60% in size
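HEK293T cells expressing luciferase-tagged ELG1 were treated with compound or DMSO for 16 hr at 37°C. Luciferase activity was then read after 30 min with ONE-Glo at room temperature; rising signal flags genetic stress.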
Rab9 prom act – activators of Rab9 promoter. Huh7 Rab9 promoter-luciferase reporter, luminescence, 24 h. Potency, µM (top dose mostly 9.22 µM), most hits filed as activators. 320,000 compounds, 2.8% hits; also: nearly all actives have a fitted effect of over 60% in size
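Promoter activation is measured as luciferase luminescence in Huh7 cells stably transfected with a Rab9 promoter–luciferase construct, following 24 h compound exposure at 37 °C and 10 min reagent incubation at ambient temperature.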
Numbers stand for hits. An excerpt weighted towards active compounds, which were near 7.4% of everything screened. Calls follow the shape of the dose curve; as a rule, active = well fitted curve in the direction sought with a large enough effect; inconclusive = small, poorly fitted or top-dose-only effect, or another doubt; inactive = no such curve, though single readings can be large; an effect the other way counts as inactive or inconclusive.

For O=C(Cn1cc(S(=O)(=O)Cc2ccccc2Cl)c2ccccc21)Nc1ccc(F)cc1F the results were FLuc modulator inactive.
`Cc1onc(-c2ccccc2Cl)c1C(=O)Nc1nnc(-c2ccc(Cl)cc2Cl)s1` gave FLuc modulator inconclusive, Luc counter inactive, NPC1 prom act inactive, SMN2 splice up inactive, ELG1 genotoxic inactive and Rab9 prom act inactive.
`CCCCc1nc2cc(C(=O)N3CCCC(OCCC)C3)ccc2o1` (stereo not given) gave FLuc modulator 16.9µM, NPC1 prom act inconclusive, ELG1 genotoxic inconclusive and Rab9 prom act inconclusive.
For CC(=O)N(C)c1ccc(NC(=O)Nc2ccccc2C)cc1 the results were FLuc modulator 12µM, Luc counter inactive, NPC1 prom act inconclusive, SMN2 splice up 13µM, ELG1 genotoxic 21µM and Rab9 prom act 2.8µM.
For CC(C)n1cc(/C=N\NC(=O)c2cc3c(ccc4ccccc43)o2)c2ccccc21 the results were FLuc modulator inconclusive, Luc counter inactive, NPC1 prom act inactive, SMN2 splice up inactive, ELG1 genotoxic inactive and Rab9 prom act inactive.
For CN(C(=O)c1ccc2c(c1)N(Cc1ccccc1F)C(=O)c1ccccc1S2(=O)=O)C1CCCCC1 the results were FLuc modulator inactive and SMN2 splice up inactive.
Screening O=C(Nc1ccc(F)cc1)c1ccc2c(=O)n3c(nc2c1)CCCCC3 returned FLuc modulator 13µM, NPC1 prom act 3.2µM, ELG1 genotoxic inconclusive and Rab9 prom act 4.5µM.
`CC(C)(C)NC(=O)CSc1nc2ccc(NC(=O)CSc3nnc(N)s3)cc2s1` gave FLuc modulator 12µM, Luc counter inactive, NPC1 prom act inactive, SMN2 splice up inactive, ELG1 genotoxic inactive and Rab9 prom act inactive.
`CCCCNC(=O)CN1CCN(c2ccc(NC(=O)c3ccc(OC)cc3)cc2C(=O)O)CC1` gave FLuc modulator inactive.
Cc1ccc(C(=O)Nc2cc(Cl)ccc2OC(=O)c2ccc(C)cc2)cc1 was read as FLuc modulator 21µM, Luc counter inactive, NPC1 prom act inconclusive, SMN2 splice up 14µM, ELG1 genotoxic inactive and Rab9 prom act 4µM.
For Cc1cc(NC(=O)c2ccc(Cl)cc2)c(C)cc1O the results were FLuc modulator 24µM, Luc counter inactive, NPC1 prom act inactive, ELG1 genotoxic inactive and Rab9 prom act inactive.
CCOC(=O)C1CCN(S(=O)(=O)c2ccc(N3CCCCS3(=O)=O)cc2)CC1 was read as FLuc modulator inactive.
COc1ccc2c(c1)C(=O)c1ccccc1CO2 was read as FLuc modulator 6µM, Luc counter inactive, NPC1 prom act 4µM, SMN2 splice up inconclusive, ELG1 genotoxic inconclusive and Rab9 prom act 3.2µM.
Screening Cc1ccc(NC(=O)CCSc2nnc(-c3ccco3)o2)cc1 returned FLuc modulator inactive, Luc counter inactive, NPC1 prom act inactive, SMN2 splice up inactive, ELG1 genotoxic inactive and Rab9 prom act inactive.
For CC(=O)Nc1c(O)nc(SCC(=O)Nc2ccc(C(C)=O)cc2)[nH]c1=O the results were FLuc modulator inconclusive, Luc counter inactive, NPC1 prom act inconclusive, SMN2 splice up inconclusive, ELG1 genotoxic 9.2µM and Rab9 prom act inconclusive.
Cc1c(Nc2ncccc2C(=O)O)cccc1C(F)(F)F was read as FLuc modulator 19µM, Luc counter inactive, NPC1 prom act inactive, SMN2 splice up inactive, ELG1 genotoxic inconclusive and Rab9 prom act inactive.
`Cn1cccc1/C=N/n1cnnc1` gave FLuc modulator inactive, Luc counter inactive, NPC1 prom act inactive, SMN2 splice up 22µM, ELG1 genotoxic inactive and Rab9 prom act inactive.
For NC(=O)c1cccc2ccccc12 the results were FLuc modulator inactive, NPC1 prom act inactive, ELG1 genotoxic inactive and Rab9 prom act inactive.
For CC(C)c1ccc2nc(N)sc2c1 the results were FLuc modulator 6.7µM, Luc counter inactive, NPC1 prom act 1.6µM, SMN2 splice up 13µM, ELG1 genotoxic inactive and Rab9 prom act 2µM.
For COc1cccc(OCCn2c(-c3ccc(Cl)cc3)nc3ccccc3c2=O)c1 the results were FLuc modulator inactive and SMN2 splice up inactive.

Screening data deposited in PubChem by National Center for Advancing Translational Sciences (NCATS).
